Source: PubChem BioAssay (National Center for Advancing Translational Sciences (NCATS))
NIH3T3 tox = NIH 3T3 cell cytotoxicity | NIH 3T3 viability, CellTiter-Glo ATP luminescence, 48-72 h | Potency, µM (titrated, usually from 96.7 µM), inactives show at the top dose activity change, negative = cytotoxicity, actives largely listed as inhibitors | 4.3% of 94,000 active | AID 1345082; further: nearly all actives have a fitted effect of over 55% in size
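ATP-dependent luminescence (CellTiter-Glo) served as the viability signal for NIH 3T3 cells treated with compound for 48 or 72 hr at 37 °C.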
hNpr1 antagonist = blocks ANP-stimulated signaling of human Npr1 receptor; P16066; HEK293 hNpr1 GloSensor cGMP, ANP-stimulated luminescence; Potency, µM (series often up to 46.3 µM), for inactives: top-dose activity change, negative = inhibition, actives largely listed as inhibitors; 1.6% of 76,000 active; calls by dose curve; further: nearly all actives have a fitted effect of over 60% in size
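Compound pre-incubated 30 min at room temperature on GloSensor-loaded HEK293 cells stably carrying hNpr1 and the pGS-40F cGMP biosensor. Stimulation uses hNppA at 0.1 nM final; luminescence is taken at baseline and 20 min post-agonist.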
FLuc inh = blocks purified firefly luciferase enzyme activity; P08659; purified P. pyralis luciferase, luminescence, biochemical; Potency, µM (doses to about 115 µM), hits mostly inhibitors; 2.5% of 76,000 active; further: nearly all actives have a fitted effect of over 65% in size
Target sequence (P08659 whole entry, looked up): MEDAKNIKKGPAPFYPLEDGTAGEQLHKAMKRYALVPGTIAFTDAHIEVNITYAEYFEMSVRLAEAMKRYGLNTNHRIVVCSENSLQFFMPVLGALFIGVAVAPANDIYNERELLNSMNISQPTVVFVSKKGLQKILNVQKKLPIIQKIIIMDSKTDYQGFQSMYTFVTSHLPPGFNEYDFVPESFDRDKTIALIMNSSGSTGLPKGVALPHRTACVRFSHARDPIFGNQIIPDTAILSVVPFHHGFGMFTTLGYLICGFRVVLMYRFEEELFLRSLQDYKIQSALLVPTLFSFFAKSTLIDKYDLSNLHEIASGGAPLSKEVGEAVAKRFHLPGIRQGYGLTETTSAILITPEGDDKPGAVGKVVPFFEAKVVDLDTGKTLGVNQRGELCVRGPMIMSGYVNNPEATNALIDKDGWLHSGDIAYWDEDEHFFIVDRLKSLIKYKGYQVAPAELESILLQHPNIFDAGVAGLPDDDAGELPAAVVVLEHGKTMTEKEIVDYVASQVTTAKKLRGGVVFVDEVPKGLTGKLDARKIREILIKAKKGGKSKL
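Luminescence read by CCD imager after adding enzyme (10nM final) to wells holding compound, titrated in qHTS. Substrates 10uM each D-luciferin and ATP; buffer 50mM Tris acetate pH 7.5, 10mM Mg acetate, Tween-20, BSA.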
HEK cytotox = kills HEK 293 cells; HEK 293 viability, ATP luminescence (CellTiter-Glo), 48-72 h; Potency, µM (series often up to 115 µM), inactives show top-dose activity change, negative = cytotoxicity, usual class: inhibitors; 6.6% of 94,000 active; further: nearly all actives have a fitted effect of over 60% in size
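Cytotoxicity was scored by loss of ATP-coupled luminescence (CellTiter-Glo) in HEK 293 cells. Compound treatment ran 48 or 72 hr at 37 degree Celsius, 5% CO2, 95% humidity.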
* = called active by the depositor; i = inactive; ? = inconclusive; nt = no result shown; [ ] = dose if it differs, or a comment. Sampled rows, rich in hits. Any-hit rate of the full collection: about 11%. Unless noted, the call rests on the fitted dose curve; in most records, active means well fitted curve in the direction sought with a large enough effect; inconclusive means small, poorly fitted or top-dose-only effect, or another doubt; inactive means no such curve, though single readings can be large; an effect the other way counts as inactive or inconclusive. On the % scale 0 is the no-effect control and ±100 the full control effect; potency means the concentration at half of the fitted maximal effect.

SMILES	NIH3T3 tox	hNpr1 antagonist	FLuc inh	HEK cytotox
Cc1cc(C)c(CNC(=O)c2cc(-c3ccccc3C)cc3c2OCCN3C)c(=O)[nH]1	45µM*	-30%[70.6 µM]	i	89µM*
CCC1COCCN1Cc1cn(-c2ccccc2)nc1-c1ccc(OC)cc1F (stereo not given)	?	0%	?	?
COCCNC(=O)c1ccc(OC2CCN(C/C=C/c3ccc(F)cc3)CC2)c(Cl)c1	?	?	i	45µM*
CCC(C)Cc1nccc(C2(c3ccccc3Cl)CCNCC2)n1 (stereo not given)	28µM*	-4%	i	25µM*
Cc1ccccc1CN1C[C@H](O)C[C@H]1c1nc(-c2ccncc2)no1	?	2%[70.6 µM]	i	?
O=C(N[C@H]1[C@H](O)[C@H](O)C[C@@H]1c1ccc(C(F)(F)F)nc1)c1ccc2c(c1)OCCO2	-22%[174 µM]	-2%[70.6 µM]	i	-8%[172 µM]
Cc1nn(-c2ccc(C(C)(C)C)cc2)c(C)c1[C@@H]1C=C[C@@H](NC(=O)c2ccc(N(C)C)cc2)C1	?	-13%	i	?
COc1cccc(CN2CCc3nc(C(=O)Nc4cccnc4)oc3CC2)c1	?	?	22µM*	?
O=C(Nc1ccccc1)c1ccc(Cn2ccn3nc4c(c3c2=O)CCCC4)cc1	?	-2%	i	16µM*
CN(C)C(=O)c1ccc(-c2cc(NC3CCCC3)nc3[nH]ccc23)o1	?	6%	?	45µM*
Cc1cnc(C2CN(C(=O)C(C)c3ccccc3)C2)n1Cc1ccccc1 (stereo not given)	-25%	nt	nt	-27%
COc1ccccc1-c1cc2c(ccn2C)c(C(=O)NCC2CCN(C)C(=O)C2)n1 (stereo not given)	79µM*	3%[70.6 µM]	i	-15%[172 µM]
COc1ccc(F)cc1-c1ccc(CN2CCCCC2C(=O)NCc2ccccc2)cc1 (stereo not given)	?	nt	nt	32µM*
Cc1noc(C)c1-c1cc(-c2ccccc2C(F)(F)F)cn2cncc12	?	-23%[70.6 µM]	i	71µM*
COc1cccc(C(=O)N2CC(Oc3ccc(-c4nc(-c5ccccc5)no4)cc3)C2)c1	?	-10%	i	22µM*
Cc1ccc(C)c(C(=O)N[C@@H]2CN(Cc3ccccn3)C[C@H]2CN(C)C)c1	-3%	-4%	i	79µM*
COc1ccc(-c2noc(-c3nc(-c4cccnc4)no3)n2)cc1	4%	-1%	i	13%
O=S(=O)(c1ccccc1)N1CCCC(OCc2noc(C3CCOCC3)n2)C1 (stereo not given)	-30%	nt	nt	-25%
Cc1ncc2n1C(=O)N(C1CCN(Cc3cccc4ccccc34)CC1)C2	?	0%	i	?
Cc1ccc(CN2CCc3ncc(C(=O)NCCOc4ccccc4)n3CC2)o1	35µM*	-10%[70.6 µM]	i	50µM*
N#Cc1cccc(CN2CC3(COCC(=O)N(Cc4cccc(OC(F)(F)F)c4)C3)C2)c1	28µM*	-7%	i	?
CC1=C[C@@H](CN2CCN(CCO)CC2)[C@H](C(C)C)C[C@H]1Cc1nnc(-c2ccncc2)o1	?	1%	i	45µM*
CCOC(=O)C1(Cc2cccc(OC)c2)CCCN(C(=O)CSc2ccncc2)C1 (stereo not given)	-12%	-3%	i	28µM*
CC12CCC(=O)C=C1CCN(c1ccccc1)C2 (stereo not given)	?	nt	nt	-22%
CC(=O)Nc1ccc(CNC[C@H]2Cn3c(-c4ccc5c(c4)OCCO5)cnc3CO2)cc1	-24%[174 µM]	-20%[70.6 µM]	i	-22%[172 µM]
SMILES	NIH3T3 tox	hNpr1 antagonist	FLuc inh	HEK cytotox
CC(C)CNc1ccc2c(n1)C(C)(C(=O)NCc1ccco1)CN(Cc1ccccc1)C2 (stereo not given)	40µM*	-17%[70.6 µM]	i	50µM*
COCc1ccc2c(c1)c(OC(C)(C)C(=O)NC1CCOCC1)nn2Cc1cccnc1	?	-3%[70.6 µM]	i	i
Cc1ccc(Nc2ccnc(N3CCCC3C(=O)NCCCc3ccccc3)n2)cc1 (stereo not given)	?	nt	nt	40µM*
Cc1nn(-c2ccccc2)c2c1C(C1CC1)N(C1CCN(C(=O)c3cccc(Cl)c3)CC1)C2=O (stereo not given)	-27%	nt	nt	?
O=C(c1ccc(Cl)nc1)N1CCCC(C(=O)N2CCC(c3nc4ncccc4[nH]3)C2)C1 (stereo not given)	-8%	nt	nt	3%
CN(C(=O)c1ccc(C(F)(F)F)cc1)C1CCCc2ccccc21 (stereo not given)	50µM*	-2%[70.6 µM]	?	?
O=C(NCc1ccccc1)c1cn(C2CN(C(=O)Cc3ccccc3)C2)nn1	-6%	nt	nt	-7%
O=C(CC1CCCC1)N1CC[C@@H]2COCCN(Cc3ccccc3)[C@@H]2C1	-28%	-2%	i	79µM*
Cc1ccccc1NC(=O)Cn1c(-c2cccc(Cl)c2)nc(C)c(CCO)c1=O	?	-3%	i	?
COCCn1c(=O)c2c(n1Cc1ccccc1)CN(Cc1cccc(C)n1)CC2	?	-3%[70.6 µM]	i	-10%[172 µM]
COc1ccccc1-c1cc2c(ccn2C)c(C(=O)NCCN2CCNC2=O)n1	100µM*	0%[70.6 µM]	i	-28%[172 µM]
COc1cccc(-c2ccc(CN3CCCC(NC(=O)C4CCCC4)C3)cc2)c1 (stereo not given)	35µM*	nt	nt	20µM*
COCCCNc1ccnc(-c2nnc(C)n2-c2ccccc2)c1	100µM*	-14%[70.6 µM]	i	-10%[172 µM]
CC(C)C[C@@H]1N[C@H](C(=O)NC2CCCC2)Cc2cn(CC3CC3)c3cccc1c23	35µM*	4%[70.6 µM]	i	45µM*
O=C(NCc1ccccc1F)c1ccc2oc(-c3cccnc3)nc2c1	-19%	nt	nt	?
CC[C@H]1CN(C(=O)c2ccc(F)cc2)CC[C@H]1CC(=O)NCc1cccs1	?	-3%[70.6 µM]	i	-9%[172 µM]
COc1ccccc1-n1c(=O)c(C(=O)N2CCN(c3ncccn3)CC2)nc2cccnc21	-19%	nt	nt	-12%
Clc1ccc(Oc2cccc(CN3CCN(C4CCNC4)CC3)c2)cc1 (stereo not given)	28µM*	3%	i	28µM*
COCC(=O)N1CCC(c2noc(COc3ccc(F)cc3)n2)CC1	-12%	nt	nt	-13%
COc1ccc(C(=O)N2CCC3(CC2)CC(Cc2nc(-c4ccccc4)no2)CCO3)cc1 (stereo not given)	?	7.1µM*	?	13µM*
CNC(=O)c1cc(-c2ccccc2)cc2c1OCCN2Cc1cccnc1	?	-3%[70.6 µM]	i	?
